Measured values published in ChEMBL document CHEMBL1961873, “Compounds: GSK PKIS; Assays: Nanosyn kinase panel” (2012).

What was measured:
[1] = tested on: Tyrosine-protein kinase ABL1 (Homo sapiens), P00519 [T315I]; details: at 1 µM
[2] = tested on: Tyrosine-protein kinase ABL1 (Homo sapiens), P00519 [Y253F]; details: at 0.1 µM
[3] = tested on: Tyrosine-protein kinase ABL1 (Homo sapiens), P00519 [Y253F]; details: at 1 µM
[4] = target: Tyrosine-protein kinase ABL1 (Homo sapiens) (UniProt P00519); details: at 0.1 µM
[5] = target: Tyrosine-protein kinase ABL1 (Homo sapiens) (UniProt P00519); details: at 1 µM
[6] = target: ALK tyrosine kinase receptor (Homo sapiens) (UniProt Q9UM73); details: at 0.1 µM
[7] = target: ALK tyrosine kinase receptor (Homo sapiens) (UniProt Q9UM73); details: at 1 µM
[8] = target: Tyrosine-protein kinase ABL2 (Homo sapiens) (UniProt P42684); details: at 0.1 µM
[9] = target: Tyrosine-protein kinase ABL2 (Homo sapiens) (UniProt P42684); details: at 1 µM
[10] = target: Tyrosine-protein kinase receptor UFO (Homo sapiens) (UniProt P30530); details: at 0.1 µM
[11] = target: Tyrosine-protein kinase receptor UFO (Homo sapiens) (UniProt P30530); details: at 1 µM
[12] = target: Tyrosine-protein kinase Blk (Homo sapiens) (UniProt P51451); details: at 0.1 µM
[13] = target: Tyrosine-protein kinase Blk (Homo sapiens) (UniProt P51451); details: at 1 µM
[14] = target: T1, Cytoplasmic tyrosine-protein kinase BMX (Homo sapiens) (UniProt P51813); details: at 0.1 µM
T1 sequence (whole entry): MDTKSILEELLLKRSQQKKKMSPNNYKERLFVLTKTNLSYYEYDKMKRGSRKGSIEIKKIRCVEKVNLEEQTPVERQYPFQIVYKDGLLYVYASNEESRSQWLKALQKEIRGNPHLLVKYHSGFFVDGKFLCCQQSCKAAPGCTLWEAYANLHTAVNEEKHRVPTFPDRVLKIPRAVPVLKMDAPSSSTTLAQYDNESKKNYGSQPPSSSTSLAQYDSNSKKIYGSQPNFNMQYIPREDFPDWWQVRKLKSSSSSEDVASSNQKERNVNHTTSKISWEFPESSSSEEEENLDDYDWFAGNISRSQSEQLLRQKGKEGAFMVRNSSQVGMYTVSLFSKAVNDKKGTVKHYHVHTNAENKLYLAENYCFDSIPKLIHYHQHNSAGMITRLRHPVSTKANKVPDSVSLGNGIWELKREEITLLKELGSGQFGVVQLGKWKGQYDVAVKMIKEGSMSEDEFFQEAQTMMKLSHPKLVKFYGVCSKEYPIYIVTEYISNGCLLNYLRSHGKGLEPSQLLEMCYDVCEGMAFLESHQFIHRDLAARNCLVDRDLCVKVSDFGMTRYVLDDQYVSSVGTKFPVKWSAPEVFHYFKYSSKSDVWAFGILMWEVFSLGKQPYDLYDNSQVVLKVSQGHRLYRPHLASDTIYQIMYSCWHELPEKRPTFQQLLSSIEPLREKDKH

[15] = target: T1, Cytoplasmic tyrosine-protein kinase BMX (Homo sapiens); details: at 1 µM
[16] = target: Protein-tyrosine kinase 6 (Homo sapiens) (UniProt Q13882); details: at 0.1 µM
[17] = target: Protein-tyrosine kinase 6 (Homo sapiens) (UniProt Q13882); details: at 1 µM
[18] = target: Tyrosine-protein kinase BTK (Homo sapiens) (UniProt Q06187); details: at 0.1 µM
[19] = target: Tyrosine-protein kinase BTK (Homo sapiens) (UniProt Q06187); details: at 1 µM
[20] = target: Tyrosine-protein kinase CSK (Homo sapiens) (UniProt P41240); details: at 0.1 µM;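 also: value given is the averaged percent inhibition of CSK kinase activity, from the GSK PKIS kinase inhibitor set screening panel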
Sequence of Tyrosine-protein kinase CSK (Homo sapiens) (P41240 2-450 limits assumed): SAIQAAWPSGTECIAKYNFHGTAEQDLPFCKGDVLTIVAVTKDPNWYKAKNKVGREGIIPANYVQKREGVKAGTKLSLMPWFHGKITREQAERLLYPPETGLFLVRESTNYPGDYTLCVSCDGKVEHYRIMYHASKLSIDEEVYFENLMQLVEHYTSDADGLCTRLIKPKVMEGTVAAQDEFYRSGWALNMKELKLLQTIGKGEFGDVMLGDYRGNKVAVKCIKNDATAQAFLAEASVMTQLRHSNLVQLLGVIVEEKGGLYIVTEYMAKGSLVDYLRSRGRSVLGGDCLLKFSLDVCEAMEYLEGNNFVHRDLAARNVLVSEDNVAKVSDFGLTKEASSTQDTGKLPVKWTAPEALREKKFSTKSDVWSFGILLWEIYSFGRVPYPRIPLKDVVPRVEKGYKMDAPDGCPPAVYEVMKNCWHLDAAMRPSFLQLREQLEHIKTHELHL

Sequence of ALK tyrosine kinase receptor (Homo sapiens) (Q9UM73 19-1620 limits assumed): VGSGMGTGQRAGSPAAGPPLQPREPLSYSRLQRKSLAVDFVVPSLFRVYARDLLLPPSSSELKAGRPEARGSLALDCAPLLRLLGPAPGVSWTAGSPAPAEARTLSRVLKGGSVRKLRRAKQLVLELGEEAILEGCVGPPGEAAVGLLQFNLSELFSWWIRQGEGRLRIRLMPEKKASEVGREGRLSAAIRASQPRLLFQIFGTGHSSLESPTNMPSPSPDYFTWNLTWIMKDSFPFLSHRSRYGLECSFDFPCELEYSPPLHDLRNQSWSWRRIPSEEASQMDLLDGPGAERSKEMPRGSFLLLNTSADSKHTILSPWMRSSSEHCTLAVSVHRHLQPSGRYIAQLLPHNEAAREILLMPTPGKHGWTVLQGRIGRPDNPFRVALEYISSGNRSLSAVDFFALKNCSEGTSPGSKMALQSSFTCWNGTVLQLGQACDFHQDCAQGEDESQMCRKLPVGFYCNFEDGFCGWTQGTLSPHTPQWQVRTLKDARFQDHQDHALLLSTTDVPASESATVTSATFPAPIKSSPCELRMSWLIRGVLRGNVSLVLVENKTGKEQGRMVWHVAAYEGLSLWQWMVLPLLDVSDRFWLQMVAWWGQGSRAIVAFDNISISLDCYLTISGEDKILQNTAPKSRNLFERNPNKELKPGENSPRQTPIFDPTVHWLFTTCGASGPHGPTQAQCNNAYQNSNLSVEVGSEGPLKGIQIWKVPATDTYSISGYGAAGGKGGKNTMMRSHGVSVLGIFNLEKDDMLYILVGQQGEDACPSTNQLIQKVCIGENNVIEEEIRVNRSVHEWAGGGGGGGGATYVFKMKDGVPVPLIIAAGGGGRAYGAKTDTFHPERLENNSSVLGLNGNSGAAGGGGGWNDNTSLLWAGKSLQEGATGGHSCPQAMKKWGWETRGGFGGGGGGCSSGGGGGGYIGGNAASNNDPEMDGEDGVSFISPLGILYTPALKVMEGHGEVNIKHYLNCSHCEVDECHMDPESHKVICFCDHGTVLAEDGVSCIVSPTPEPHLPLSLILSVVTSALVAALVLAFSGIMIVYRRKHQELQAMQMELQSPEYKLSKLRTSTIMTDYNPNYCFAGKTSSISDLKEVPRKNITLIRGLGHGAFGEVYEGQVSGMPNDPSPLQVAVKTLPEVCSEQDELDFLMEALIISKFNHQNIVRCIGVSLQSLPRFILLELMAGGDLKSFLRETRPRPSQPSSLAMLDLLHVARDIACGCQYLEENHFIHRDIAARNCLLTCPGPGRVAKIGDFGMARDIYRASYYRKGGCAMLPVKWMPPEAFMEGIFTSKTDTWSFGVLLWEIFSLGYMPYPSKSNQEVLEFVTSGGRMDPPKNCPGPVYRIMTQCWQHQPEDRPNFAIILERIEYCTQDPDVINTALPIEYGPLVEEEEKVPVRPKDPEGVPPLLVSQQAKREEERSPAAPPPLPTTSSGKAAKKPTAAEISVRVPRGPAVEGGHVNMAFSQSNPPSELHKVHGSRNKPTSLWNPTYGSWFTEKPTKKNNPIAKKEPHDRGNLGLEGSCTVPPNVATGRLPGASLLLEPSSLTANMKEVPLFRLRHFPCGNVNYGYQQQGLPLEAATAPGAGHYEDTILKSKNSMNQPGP
Sequence of Tyrosine-protein kinase receptor UFO (Homo sapiens) (P30530 whole entry): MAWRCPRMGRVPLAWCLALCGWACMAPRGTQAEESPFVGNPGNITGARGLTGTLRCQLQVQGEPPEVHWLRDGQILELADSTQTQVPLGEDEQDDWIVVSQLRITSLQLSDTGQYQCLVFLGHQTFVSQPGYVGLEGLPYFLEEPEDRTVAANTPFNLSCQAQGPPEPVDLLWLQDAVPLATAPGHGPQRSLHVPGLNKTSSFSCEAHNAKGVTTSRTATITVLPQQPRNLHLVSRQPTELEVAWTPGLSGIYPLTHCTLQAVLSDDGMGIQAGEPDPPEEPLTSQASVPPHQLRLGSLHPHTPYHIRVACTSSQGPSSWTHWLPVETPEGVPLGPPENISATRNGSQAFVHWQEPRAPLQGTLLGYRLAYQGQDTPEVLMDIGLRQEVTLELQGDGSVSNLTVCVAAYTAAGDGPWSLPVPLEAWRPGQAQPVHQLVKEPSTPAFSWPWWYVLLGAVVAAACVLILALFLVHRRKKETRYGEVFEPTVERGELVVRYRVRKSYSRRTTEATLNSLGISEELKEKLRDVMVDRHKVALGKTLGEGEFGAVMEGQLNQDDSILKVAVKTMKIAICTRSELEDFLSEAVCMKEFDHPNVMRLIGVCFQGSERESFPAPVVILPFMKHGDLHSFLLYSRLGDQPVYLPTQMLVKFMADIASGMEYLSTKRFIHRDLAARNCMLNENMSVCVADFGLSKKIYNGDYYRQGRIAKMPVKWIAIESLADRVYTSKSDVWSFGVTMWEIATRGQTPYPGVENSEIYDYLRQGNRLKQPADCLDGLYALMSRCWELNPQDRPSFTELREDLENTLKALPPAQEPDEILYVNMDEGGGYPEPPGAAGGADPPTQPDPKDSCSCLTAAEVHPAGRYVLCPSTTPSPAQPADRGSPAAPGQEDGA
Sequence of Tyrosine-protein kinase BTK (Homo sapiens) (Q06187 whole entry): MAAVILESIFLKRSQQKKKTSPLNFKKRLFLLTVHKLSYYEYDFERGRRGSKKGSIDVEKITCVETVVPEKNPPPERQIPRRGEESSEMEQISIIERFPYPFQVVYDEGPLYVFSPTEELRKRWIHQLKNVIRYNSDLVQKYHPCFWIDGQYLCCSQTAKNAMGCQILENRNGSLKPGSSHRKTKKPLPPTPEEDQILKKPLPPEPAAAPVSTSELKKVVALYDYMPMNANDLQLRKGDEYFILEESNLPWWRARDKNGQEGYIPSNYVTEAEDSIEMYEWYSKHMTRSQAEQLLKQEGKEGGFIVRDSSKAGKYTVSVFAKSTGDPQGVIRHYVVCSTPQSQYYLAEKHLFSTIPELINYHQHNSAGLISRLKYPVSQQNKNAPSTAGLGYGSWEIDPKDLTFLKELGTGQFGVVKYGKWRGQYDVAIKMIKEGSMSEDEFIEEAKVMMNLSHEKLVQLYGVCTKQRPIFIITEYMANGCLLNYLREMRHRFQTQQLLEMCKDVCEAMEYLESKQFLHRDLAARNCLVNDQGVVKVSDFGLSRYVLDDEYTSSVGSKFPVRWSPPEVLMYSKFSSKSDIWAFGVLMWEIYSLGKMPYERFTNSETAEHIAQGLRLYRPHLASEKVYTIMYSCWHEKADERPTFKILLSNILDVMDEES
Sequence of Tyrosine-protein kinase ABL2 (Homo sapiens) (P42684 whole entry): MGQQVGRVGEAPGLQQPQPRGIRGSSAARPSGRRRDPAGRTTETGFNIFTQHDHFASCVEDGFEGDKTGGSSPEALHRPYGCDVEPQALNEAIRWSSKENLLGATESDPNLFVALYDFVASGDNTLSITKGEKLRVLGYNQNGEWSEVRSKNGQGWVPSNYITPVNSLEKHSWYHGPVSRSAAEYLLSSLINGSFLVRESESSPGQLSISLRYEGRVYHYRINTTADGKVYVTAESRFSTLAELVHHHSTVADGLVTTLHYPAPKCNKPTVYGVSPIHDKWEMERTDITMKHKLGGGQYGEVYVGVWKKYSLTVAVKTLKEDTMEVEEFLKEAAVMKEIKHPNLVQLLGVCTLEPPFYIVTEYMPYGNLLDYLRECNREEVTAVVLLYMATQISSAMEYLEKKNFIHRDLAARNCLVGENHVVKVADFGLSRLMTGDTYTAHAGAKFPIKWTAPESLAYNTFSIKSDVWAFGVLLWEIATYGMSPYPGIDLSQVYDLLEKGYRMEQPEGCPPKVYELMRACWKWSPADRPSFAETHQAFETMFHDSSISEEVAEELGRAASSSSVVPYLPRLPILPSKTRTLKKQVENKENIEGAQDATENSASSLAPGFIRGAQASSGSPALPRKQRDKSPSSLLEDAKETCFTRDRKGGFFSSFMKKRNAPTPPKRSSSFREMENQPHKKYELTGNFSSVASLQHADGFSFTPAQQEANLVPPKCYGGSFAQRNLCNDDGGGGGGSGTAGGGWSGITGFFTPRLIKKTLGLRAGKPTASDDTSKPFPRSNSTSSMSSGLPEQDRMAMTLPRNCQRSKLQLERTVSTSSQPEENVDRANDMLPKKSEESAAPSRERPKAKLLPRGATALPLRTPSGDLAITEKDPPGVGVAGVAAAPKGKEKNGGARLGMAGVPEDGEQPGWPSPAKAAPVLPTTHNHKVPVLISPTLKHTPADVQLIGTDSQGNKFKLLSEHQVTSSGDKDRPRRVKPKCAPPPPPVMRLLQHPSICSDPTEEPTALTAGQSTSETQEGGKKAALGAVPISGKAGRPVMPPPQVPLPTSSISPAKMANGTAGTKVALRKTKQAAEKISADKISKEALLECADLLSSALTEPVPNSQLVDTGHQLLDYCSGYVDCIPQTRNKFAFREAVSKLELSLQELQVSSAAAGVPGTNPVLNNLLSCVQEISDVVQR

Structure (SMILES) | inhibition [1] [%] | inhibition [2] [%] | inhibition [3] [%] | inhibition [4] [%] | inhibition [5] [%] | inhibition [6] [%] | inhibition [7] [%] | inhibition [8] [%] | inhibition [9] [%] | inhibition [10] [%] | inhibition [11] [%] | inhibition [12] [%] | inhibition [13] [%] | inhibition [14] [%] | inhibition [15] [%] | inhibition [16] [%] | inhibition [17] [%] | inhibition [18] [%] | inhibition [19] [%] | inhibition [20] [%]
Nc1nccc(-c2c(-c3ccc(F)cc3)ncn2C2CCC(O)CC2)n1 (centres undefined) | 42.7 | 1.83 | 24.4 | 1.2 | 36.8 | -2.24 | 2.88 | 0.37 | 30.3 | 2.47 | 6.29 | 0.25 | 5.98 | -2.32 | 3.78 | 1.95 | 14 | -0.78 | 1.08 | -1.06
NC(=O)c1cc(-c2ccc(F)cc2)cc(-c2ccncc2)c1N | 4.82 | 4.33 | 5.14 | 2.42 | 6.04 | 1.8 | 4.91 | 1.26 | 5.07 | -7.77 | -4.61 | 2.33 | 4.55 | 7.08 | 7.6 | 3.05 | 5.71 | 0.21 | -0.9 | 0.77
NS(=O)(=O)c1ccc(N/N=C2\C(=O)Nc3ccc(-c4cnco4)cc32)cc1 | 19.9 | 3.03 | 13.4 | -0.39 | 9.41 | -3.07 | -0.11 | -0.55 | 9.88 | -3.81 | -1.27 | -1.23 | 10.4 | 0.98 | 5.77 | 3.53 | 4.99 | -4.28 | -2.57 | 2.16
CCS(=O)(=O)c1ccc(OC)c(Nc2ncc(-c3ccccc3Cl)o2)c1 | 11.7 | 5.95 | 33.3 | 2.99 | 29.3 | 0.79 | 5.19 | 4.89 | 24.5 | -0.86 | 1.78 | 2.51 | 15.7 | -1.76 | 3.11 | -0.35 | 5.66 | 2.72 | 2.31 | 1.15
NCc1ccc(-n2c(-c3nonc3N)nc3cnccc32)cc1 | 0.9 | 4.15 | 2.66 | 4.78 | 3.54 | 6.31 | 17.3 | 4.87 | 6.75 | -7.21 | -1.85 | 3.21 | 4.2 | 5.93 | 4.77 | 5.04 | 5.62 | -0.77 | 0.66 | 3.09
NC(=O)c1ccc(Oc2nccc(-c3c(-c4ccc(F)cc4)ncn3C3CCNCC3)n2)cc1 | 2.27 | 3.97 | 3.32 | 4.17 | 2.89 | 4.85 | 4.45 | 2.35 | 3.64 | -7.67 | -8.36 | 3.48 | 3.04 | 5.3 | 7.95 | 3.36 | 6.07 | -0.49 | 0.73 | 3.03
Fc1ccc(-c2c(-c3ccncc3)nc3n2CCS3)cc1 | 3.81 | 2.69 | 5.48 | -1.32 | 2.3 | -2.59 | -1.88 | -2.22 | 2.07 | -4.74 | -2.08 | -2.78 | -0.74 | 1.44 | 0.74 | 4.76 | 4.76 | -5.15 | -4.99 | 3.65
Fc1ccc(-c2ncn(C3CCNCC3)c2-c2ccnc(Oc3ccc(F)c(F)c3)n2)cc1 | 1.7 | 1.79 | 2.98 | -1.26 | -1.29 | -1 | 1.5 | -1.34 | 0.3 |  | -4.58 | -1.88 | -2.13 | 3.36 | 3.49 | 2.61 | 5.39 | -4.19 | -4.23 | 2.54
